Bioassay records (PubChem)
Sampled rows, rich in hits. Any-hit rate of the full collection: about 2.3%.
SENP8 block-1: inhibitors of human SENP8 protease | Q96LD8 | hit rate 1.2% among 330,000 | inhibition, % at 10 µM | purified SENP8, Z-RLRGG-aminoluciferin cleavage, luminescence; in the data active = inhibition above about 50%
SENP8 block-2: inhibitors of human SENP8 protease; hit rate 0.64% among 360,000; recombinant SENP8, Nedd8 substrate fluorescence; inhibition, % at 20 µM; in the data active = inhibition mostly above about 40%, no sharp cut-off; inactive = mostly below about 27%
SENP6 block: blocks the human protease SENP6; Q9GZR1; Recombinant SENP6 catalytic domain, aminoluciferin luminescence; inhibition, % at 10 µM; hit rate 1.8% among 330,000;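 active = inhibition above about 50% at the single tested dose, limit read from the data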;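 note: plate controls were DMSO wells with enzyme for no effect and DMSO wells lacking enzyme for full effect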
SENP7 inh: blocks the human protease SENP7 | Q9BQF6 | hit rate 1.5% among 330,000 | inhibition, % at 5 µM | recombinant SENP7, Z-RLRGG-aminoluciferin luminescence, 40 min | AID 434973;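 active = inhibition above about 50% at the single test dose, limit read from the data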;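 note: plate controls were DMSO with enzyme for no effect and no enzyme buffer wells for full effect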
Target sequence (Q9BQF6 706-1050 limits assumed): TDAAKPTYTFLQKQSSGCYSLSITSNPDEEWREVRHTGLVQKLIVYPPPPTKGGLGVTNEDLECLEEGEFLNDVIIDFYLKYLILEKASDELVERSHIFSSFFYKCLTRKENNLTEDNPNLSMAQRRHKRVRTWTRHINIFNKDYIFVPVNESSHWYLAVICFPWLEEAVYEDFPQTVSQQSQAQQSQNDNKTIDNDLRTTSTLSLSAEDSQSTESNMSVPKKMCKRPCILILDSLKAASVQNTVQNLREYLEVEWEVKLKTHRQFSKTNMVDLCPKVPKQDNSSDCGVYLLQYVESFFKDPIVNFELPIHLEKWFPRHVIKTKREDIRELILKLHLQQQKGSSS
HSP90 inh: inhibitors of HSP90 luciferase refolding in rabbit reticulocyte lysate. inhibition, % at 5.6 µM. AID 1789. hit rate 0.91% among 290,000. luciferase refolding luminescence, 3 h;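 active = inhibition above the screen-wide mean plus 3 SD, computed separately per campaign, cut at about 16% in these data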;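 note: 0% = DMSO wells and 100% = 60 µM geldanamycin wells; inhibitors lower the luminescence because luciferase stays unfolded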
LGR2 antag: blocks bursicon-induced cAMP signaling via Drosophila LGR2. inhibition, % at 9.99 µM. hit rate 0.35% among 380,000. HEK293 LGR2, CRE-luciferase, bursicon-stimulated, 4 h. AID 720647;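 active = drop in luminescence signal, shown as inhibition above about 50% in the replicate tests, limit read from the data, passing the limit was not always enough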;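 note: agonist challenge used bursicon conditioned medium at about half maximal strength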
SENP8 conf: human SENP8 inhibition, confirmed; shares compounds with SENP7 inh; Recombinant SENP8, Z-RLRGG-aminoluciferin luminescence, 60 min; inhibition, % at 12.5 µM; hit rate 40% among 6,200;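 active = mean inhibition across replicates above about 50%, limit read from the data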
SENP6 conf: human SENP6 inhibition, confirmed; inhibition, % at 12.5 µM; shares compounds with SENP7 inh; AID 488915; recombinant SENP6, Z-RLRGG-aminoluciferin luminescence; hit rate 58% among 6,200
SENP7 conf: human SENP7 inhibition, confirmed; shares compounds with SENP7 inh; inhibition, % at 12.5 µM; hit rate 69% among 6,200; recombinant SENP7, Z-RLRGG-aminoluciferin luminescence, 40 min
Casp3 select: inhibits human caspase-3 in SENP selectivity test | shares compounds with SENP7 inh | purified caspase-3, Z-DEVD-aminoluciferin luminescence, 60 min | inhibition, % at 12.5 µM | hit rate 60% among 6,200;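 active = mean inhibition above about 50%, limit read from the data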;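 note: plate controls were enzyme with DMSO for no effect and wells without caspase-3 for full effect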
Target sequence (P42574 28-227 limits assumed): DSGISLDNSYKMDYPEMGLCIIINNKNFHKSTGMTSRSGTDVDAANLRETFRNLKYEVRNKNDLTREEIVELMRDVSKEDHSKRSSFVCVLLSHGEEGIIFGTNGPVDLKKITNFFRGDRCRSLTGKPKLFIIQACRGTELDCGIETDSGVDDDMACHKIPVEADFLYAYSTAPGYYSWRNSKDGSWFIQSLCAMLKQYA
Luc interf: luminescence interference (SENP counter-screen); shares compounds with SENP7 inh; Pre-incubated SENP8/Z-RLRGG-aminoluciferin, luciferase luminescence interference; inhibition, % at 12.5 µM; hit rate 39% among 6,200;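 active = mean inhibition above about 50% when retested at one dose, limit read from the data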;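 note: plate controls were DMSO wells with completed reaction for no effect and substrate without enzyme for full effect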
Starred values were filed as active, the others as inactive.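 Rule for the calls, unless noted: active = mean inhibition above about 50% in the one-dose retest (limit read from the data); inactive = the rest.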

For CCOc1ccc2oc(C(=O)Nc3ccc(N4CCOCC4)cc3)c(C)c2c1 the results were SENP8 block-1 -0.7, SENP8 block-2 -23.8, SENP6 block 3.1, SENP7 inh 2.2 and HSP90 inh 2.2.
CN=c1scc(-c2ccco2)n1/N=C/c1ccc(O)c(O)c1 was read as SENP8 block-1 55.7*, SENP8 block-2 -16.4, SENP6 block 68.1*, SENP7 inh 8.3, HSP90 inh 16.5*, LGR2 antag -3.0, SENP8 conf 59.3*, SENP6 conf 62.6*, SENP7 conf 85.7*, Casp3 select 44.6 and Luc interf 62.0*.
CCCNC(=O)N1C[C@H](O)COC[C@H]2O[C@H](CC(=O)N3CCOCC3)CC[C@@H]21 was read as LGR2 antag 0.8.
For O=C(O)c1ccc(N/N=C/c2ccc(-c3cccc(Cl)c3)o2)cc1 the results were SENP8 block-1 57.8*, SENP8 block-2 -449.2, SENP6 block 1.4, SENP7 inh 13.4, HSP90 inh 6.5, LGR2 antag -58.3, SENP8 conf 82.5*, SENP6 conf 82.1*, SENP7 conf 90.4*, Casp3 select 7.3 and Luc interf 82.5*.
`Cc1ccccc1N=C1N=C(N)c2ccccc21` gave SENP8 block-1 13.4, SENP8 block-2 8.6, SENP6 block 4.1, SENP7 inh 1.8, HSP90 inh 2.0 and LGR2 antag -9.9.
For O=C(NC1CCCCCC1)c1cc2ccccc2oc1=O the results were SENP8 block-1 39.8, SENP8 block-2 -135.5, SENP6 block 72.8*, SENP7 inh 56.4*, HSP90 inh 10.2, LGR2 antag 16.9, SENP8 conf 50.5*, SENP6 conf 59.5*, SENP7 conf 68.3*, Casp3 select 63.3* and Luc interf 19.2.
For COc1ccc(NC(=O)Nc2cccc3c2O[C@H](CN(C)C(=O)Nc2ccc4c(c2)OCO4)[C@H](C)CN([C@H](C)CO)C3=O)cc1 the results were LGR2 antag 0.3.
For COC(=O)c1ccc(OCC(=O)c2ccccc2)cc1 the results were SENP8 block-1 26.5, SENP8 block-2 14.2, SENP6 block 34.9, SENP7 inh 57.1*, HSP90 inh 0.9, SENP8 conf 52.1*, SENP6 conf 51.0*, SENP7 conf 84.2*, Casp3 select 72.6* and Luc interf 61.5*.
For C[C@@H]1CCCCO[C@@H](CN(C)S(C)(=O)=O)[C@@H](C)CN([C@H](C)CO)C(=O)c2cc(NC(=O)CCCN(C)C)ccc2O1 the results were LGR2 antag -4.6.
`O=C(Nc1ccc(N2CCOCC2)c(Cl)c1)c1ccccc1F` gave SENP8 block-1 -17.1, SENP8 block-2 8.4, SENP6 block -2.3, SENP7 inh 7.1, HSP90 inh -3.2 and LGR2 antag -92.3.
O=C(CNC(=O)c1ccccc1)N/N=C/C=C/c1ccccc1 was read as SENP8 block-1 7.7, SENP8 block-2 3.6, SENP6 block 10.3, SENP7 inh 1.2, HSP90 inh 4.4 and LGR2 antag 2.2.
For C=CCn1c(N)c(C(=O)NCC2CCCO2)c2nc3ccccc3nc21 (stereo not drawn) the results were SENP8 block-1 90.0*, SENP8 block-2 -273.7, SENP6 block 91.4*, SENP7 inh 22.7, HSP90 inh 5.5, SENP8 conf 9.5, SENP6 conf 21.2, SENP7 conf 15.3, Casp3 select 4.9 and Luc interf 5.4.
COc1ccc(C(=O)Nc2nnc(C(F)(F)F)s2)cc1 was read as SENP8 block-1 16.0, SENP8 block-2 -31.5, SENP6 block 61.4*, SENP7 inh 18.9, HSP90 inh -1.9, SENP8 conf 32.7, SENP6 conf 31.0, SENP7 conf 64.2*, Casp3 select 64.1* and Luc interf 27.0.
Screening CCOC(=O)c1sc(=NC(=O)c2ccccc2Br)n(C)c1C returned SENP8 block-1 -10.8, SENP8 block-2 -69.2, SENP6 block -16.1, SENP7 inh 7.9, HSP90 inh 0.0 and LGR2 antag -88.8.
`Cc1nn(C(C)C(=O)NCCc2ccccc2)c(=O)c2cc3occc3n12` (stereo not drawn) gave SENP8 block-1 -3.0, SENP8 block-2 -3.7, SENP6 block 2.8, SENP7 inh -2.3, HSP90 inh -1.3 and LGR2 antag -3.0.
COc1cc(N)c(C(=O)c2nccc3cc(OC)c(OC)cc23)cc1OC was read as SENP8 block-1 -8.9, SENP8 block-2 15.5, SENP6 block -16.2, SENP7 inh 13.3, HSP90 inh -3.7 and LGR2 antag 19.5.
Screening O=C(Nc1ccc2c(c1)CCC2)c1ccc(F)cc1 returned SENP8 block-1 1.3, SENP8 block-2 13.5, SENP6 block 86.9*, SENP7 inh 86.8*, HSP90 inh 15.5, LGR2 antag 29.3, SENP8 conf 85.2*, SENP6 conf 84.0*, SENP7 conf 96.4*, Casp3 select 81.7* and Luc interf 79.8*.
`CSc1nc(N)n2nc(-c3ccc(Cl)cc3)cc2n1` gave SENP8 block-1 89.3*, SENP8 block-2 3.3, SENP6 block 94.1*, SENP7 inh 98.2*, HSP90 inh -2.3, SENP8 conf -4.0, SENP6 conf 13.8, SENP7 conf 8.8, Casp3 select 30.6 and Luc interf -6.3.
For CN(C)CC(=O)Nc1ccc2c(c1)[C@@H]1C[C@H](CC(=O)N3CCCCC3)O[C@@H](CO)[C@@H]1O2 the results were LGR2 antag 2.8.
CC(C)C(=O)Nc1cccc(NC(=O)c2cc3ccccc3o2)c1 was read as SENP8 block-1 9.2, SENP8 block-2 8.5, SENP6 block -68.4, SENP7 inh 36.0 and HSP90 inh -0.5.
Screening COc1cccc(S(=O)(=O)N(C)C[C@H]2Oc3cc(C#CCN(C)C)ccc3S(=O)(=O)N([C@H](C)CO)C[C@@H]2C)c1 returned LGR2 antag -5.5.
Screening Cc1ncoc1C(=O)Nc1cccc(Cl)c1 returned SENP8 block-1 34.9, SENP8 block-2 7.4, SENP6 block 50.2*, SENP7 inh 63.9*, HSP90 inh -4.5, LGR2 antag -38.4, SENP8 conf 60.2*, SENP6 conf 58.5*, SENP7 conf 86.0*, Casp3 select 79.8* and Luc interf 56.9*.
CC(=O)c1cnc2cc(-c3ccc(C)cc3)nn2c1C was read as SENP8 block-1 44.7, SENP8 block-2 -267.9, SENP6 block 66.7*, SENP7 inh -0.5, HSP90 inh -4.0, SENP8 conf 50.4*, SENP6 conf 33.4, SENP7 conf 72.5*, Casp3 select 66.1* and Luc interf 16.8.
